From PubChem
KB-3-1 cytotox: kills parental KB-3-1 adenocarcinoma cells; Potency, µM (series often up to 46.1 µM), hits mostly cytotoxic; 400,000 tested, 1.4% active; KB-3-1 viability, CellTiter-Glo ATP luminescence, 72 h; note: % is set by controls: 0 for no effect and ±100 for the full control effect; nearly all actives have a fitted effect of over 60% in size
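Here the drug-naive KB-3-1 line serves as comparator for MDR sub-line selectivity; cells received compound titrations, 72 h at 37 °C, then CellTiter-Glo readout.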
KB-V1 MDR tox: KB-V1 MDR subline cytotoxicity; Potency, µM (series often up to 46.1 µM), usual class: cytotoxic; 400,000 tested, 3.4% active; KB-V1 MDR cells viability, CellTiter-Glo, 72 h; note: % is set by controls: 0 for no effect and ±100 for the full control effect; nearly all actives have a fitted effect of over 60% in size
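KB-V1, DMEM (no phenol red) + 10% FBS; cpd pin-transferred, titration series; 72 h, 37 degrees C; CellTiter-Glo, luminescence. Data normalized, curve-fit.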
SW480 rereplic: inducers of DNA re-replication in SW480 colon cancer cells. 340,000 tested, 1.8% active. SW480 DNA re-replication, Hoechst DNA content imaging, 48 h. Potency, µM (series often up to 46.1 µM), inactives show at the highest dose re-replication activation, most hits filed as activators; note: % of control where 0% means no effect; nearly all actives have a fitted effect of over 55% in size
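Quantitative HTS format with DMSO vehicle controls; 48 hr drug incubation at 37 C, then 40 min Hoechst staining and scanning imager measurement at 405 nm excitation.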
PINK1 expr mod: PINK1 expression modulation | 410,000 tested, 0.2% active | AID 624263 | PINK1 immunofluorescence, high-content cytometry, 24 h | Potency, µM (highest dose often 76.6 µM), without a hit: top-dose activation (PINK1 increase), hits mostly activators; active = well fitted activation curve with a large enough effect; inconclusive = small, poorly fitted or top-dose-only effect; cell line not stated here; note: % of control where 0% means no effect; nearly all actives have a fitted effect of over 65% in size
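A stable cell line was treated with compounds at 5 concentrations for 24 hours, with CCCP as control. PINK1 levels and mitochondrial localization were measured by immunofluorescence with mitochondrial, cell and nuclear markers after fixation, read by laser-scanning cytometry.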
MCF10A rereplic: inducers of DNA re-replication in MCF 10A breast cells | 350,000 tested, 2.9% active | MCF 10A DNA re-replication, Hoechst nuclear intensity, 48 h | Potency, µM (series often up to 46.1 µM), for the others: at the highest dose activity, positive = re-replication, actives largely listed as activators | AID 624296; note: % of control where 0% means no effect; nearly all actives have a fitted effect of over 50% in size
PTAP TSG101 blk: blocks PTAP/TSG101 interaction to inhibit HIV-1 budding. Potency, µM (doses to about 115 µM), for the others: at the highest dose activity change, negative = inhibition, most hits filed as inhibitors. Fluorescence polarization, FITC-PTAP peptide / Tsg101 binding. 340,000 tested, under 10 active. AID 493005; active = well fitted inhibition curve with a large enough effect in the main read-out, with a control signal flat, not every such curve was filed as active; inconclusive = small, poorly fitted or top-dose-only effect, or effect the other way, or a change in a side signal; inactive = no such curve, though single readings can be large or run the other way; note: % of control where 0% means no effect
Target sequence (Q99816 whole entry, looked up): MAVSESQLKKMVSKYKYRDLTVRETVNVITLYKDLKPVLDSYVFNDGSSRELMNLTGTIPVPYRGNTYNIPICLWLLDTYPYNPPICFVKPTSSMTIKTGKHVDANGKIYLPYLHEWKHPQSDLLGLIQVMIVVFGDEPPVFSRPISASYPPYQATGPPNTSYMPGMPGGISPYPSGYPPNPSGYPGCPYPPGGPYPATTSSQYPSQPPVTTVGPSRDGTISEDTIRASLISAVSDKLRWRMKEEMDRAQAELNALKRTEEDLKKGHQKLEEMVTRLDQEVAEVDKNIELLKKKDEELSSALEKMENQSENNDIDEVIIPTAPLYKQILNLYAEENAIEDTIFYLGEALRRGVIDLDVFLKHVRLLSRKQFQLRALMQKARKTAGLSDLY
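Tsg101 binding domain (10 uM final) was mixed with compound and a FITC-labeled PTAP peptide (50 nM final) in HEPES pH 7.5 buffer with NaCl, Tween 20, EDTA and TCEP; fluorescence polarization was read after 20 min at r.t.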
The depositor's hits bear a star; i = inactive; u = inconclusive; x = no result shown; ! = a repeat was not active; [ ] = another dose, or the depositor's remark. Shown are actives, neighbours in structure and some others; about 6.8% of the full set was active somewhere. Unless noted, calls come from the whole dose curve; as a rule, active = well fitted curve in the direction sought with a large enough effect; inconclusive = small, poorly fitted or top-dose-only effect, or another doubt; inactive = no such curve, though single readings can be large; an effect the other way counts as inactive or inconclusive. Potency is the fitted concentration of half-maximal effect.

SMILES | KB-3-1 cytotox | KB-V1 MDR tox | SW480 rereplic | PINK1 expr mod | MCF10A rereplic | PTAP TSG101 blk
Cc1cccc(CNC(=O)c2cnn(-c3nccc(-c4cccs4)n3)c2C(C)C)n1 | x | x | x | -1% | x | x
CCc1ccc(-c2cc(C(F)(F)F)n3nc(C(=O)Nc4cnn(Cc5ccccc5C)c4)cc3n2)s1 | i | i | 23% | u | u | -5%
CCCCOC(=O)C1=C(C)Nc2ncnn2C1c1ccc(OCC)c(OC)c1 (stereo not drawn) | i | 4.6µM* | 0% | 4% | 0% | 5%
CCc1ccc(NCc2cc3cc4c(cc3n(CC(=O)Nc3ccc(Cl)cc3)c2=O)OCO4)cc1 | u | i | x | 0% | x | x
COc1cc2ncnc(Nc3ccc(F)c(Cl)c3)c2cc1OCCCN1CCOCC1 | x | x | 15% | x | 30µM* | x
O=C(NCc1ccccc1Cl)c1cccc(OC2CCN(C(=O)C3CC3)CC2)c1 | u | 6.5µM* | 0% | 1% | 13% | 0%
Oc1ccccc1C(=S)N1CCN(c2cccc(Cl)c2)CC1 | i | i | -1% | 3% | 7% | -2%
CCN(CC)c1ccc(C(=C2C=CC(=[N+](CC)CC)C=C2)c2ccc(N(CC)CC)cc2)cc1 | u | u | 21µM* | 1% | u | 1%
Cc1ccc(CN2C(=O)C(=O)c3cc(Br)cc(C)c32)cc1 | u | u | x | -1% | x | x
Nc1cc(Cl)cc2c1-c1ccc(Cl)cc1C2O (stereo not drawn) | u | u | -8% | 5% | 5% | -2%
CN1/C(=C/c2cc[n+](C)c3ccccc23)C=Cc2ccccc21 | 6.5µM* | i | 3% | u | 22% | -2%
COCCN1C(=O)/C(=C/c2ccc(OCc3ccc(C(=O)O)cc3)c(OC)c2)SC1=Nc1ccccc1 | i | 21µM* | -693% | -1% | u | -4%
CCOCc1c(C(=O)Nc2ccc3nc(N4CCOCC4)sc3c2)oc2ccccc12 | u | 21µM* | 2% | 0% | u | -1%
CS(=O)(=O)CC[C@@H](C(=O)NCCc1ccccc1)N1Cc2ccccc2C1=O | i | i | x | 2% | x | x
C=CCn1c(SCC(=O)N(CC)C2CCS(=O)(=O)C2)nc2scc(-c3ccccc3)c2c1=O (stereo not drawn) | i | 10µM* | -4% | 4% | u | -1%
Clc1cccc(Cl)c1CO/N=C/c1c(-c2ccccc2)nc2n1CCS2 | u | 13µM* | 12% | x | u | -7%
O=C(COC(=O)/C=C/c1cccc(C(F)(F)F)c1)NCCN1C(=O)CSC1=O | x | x | 12% | -4% | 26µM* | 2%
COc1ccc(CCn2c(-n3nc(C)cc3C)nc3c2c(=O)[nH]c(=O)n3C)cc1 | i | 1.6µM* | u | u | 1.6µM* | 1%
COc1ccc(/C=N/Nc2nc(Nc3ccccc3)nc(N3CCCC3)n2)cc1[N+](=O)[O-] | i | u | 18µM* | 4% | u | 0%
O=C(Nc1ccc(S(=O)(=O)NC2=NCCCCC2)cc1)c1ccc(Cl)c([N+](=O)[O-])c1 | i | i | 3% | 0% | 21µM* | 1%
CCOC(=O)c1ccc2oc(=O)n(Cc3ccccc3)c2c1 | i | i | x | 1% | x | x
CC(/C=N/NC(=O)c1cc(-c2ccccc2)nc2ccccc12)=C\c1ccco1 | 4.1µM* | 7.3µM* | 8.2µM* | 3% | u | 2%
COc1ccc(C)cc1NC(=O)c1cc2c(s1)-c1ccccc1SC2 | x | x | x | 1% | x | x
O=C(Nc1c2c(nn1-c1ccc(Cl)cc1)CS(=O)(=O)C2)c1ccc(Br)cc1 | i | u | x | 32µM* | x | x
Cc1ccc(CNC(=O)c2cn(C)c3ccc(S(=O)(=O)N(C)C4CCCCC4)cc3c2=O)cc1 | i | i | x | 3% | x | x
SMILES | KB-3-1 cytotox | KB-V1 MDR tox | SW480 rereplic | PINK1 expr mod | MCF10A rereplic | PTAP TSG101 blk
CCCn1c2ccccc2c2cnn(CC(=O)NCc3ccc(OC)cc3)c(=O)c21 | x | x | x | 2% | x | x
Cc1ccc(S(=O)(=O)Nc2ccc(Nc3nccn4c(-c5ccccc5Oc5ccccc5)cnc34)cc2)cc1 | i | i | x | 2% | x | x
CCSc1nc(N)nc2c1ncn2C1OC(CO)C(O)C1O (stereo not drawn) | i | i | -10% | 3% | -4% | -2%
O=S(=O)(Nc1ccc(S(=O)(=O)Nc2ccccc2)cc1)c1ccccc1 | i | i | 2% | -2% | 22% | -7%
CCN(C[C@H]1N[C@@](Cc2ccccc2)(C(=O)OC)[C@H]2C(=O)N(Cc3ccccc3)C(=O)[C@@H]12)C(=O)Nc1ccc(Cl)cc1 | u | u | 18µM* | 1% | u | -6%
Cc1ccc(C(=O)CSc2nnc3c4ccccc4nc(C(C)(C)C)n23)cc1 | 23µM* | u | 13µM* | 2% | 6.5µM* | 0%
O=C(CSc1ccccn1)Nc1ccc2c(c1)oc1ccccc12 | i | i | x | 2% | -2% | -2%
O=C(N/N=C/c1cccs1)c1cc(C2CC2)nc2ccccc12 | 18µM* | u | 18µM* | 9% | 8.2µM* | -10%
CCCOc1ccc(F)cc1-c1cc(C(=O)Nc2ccc(OC)c(OC)c2)[nH]n1 | u | 21µM* | x | 1% | x | x
O=C1CCC[C@@H]2C[C@@]3(C[C@@H]4CCN1[C@H]24)Nc1cc(Cl)ccc1NC3=NC1CCCCC1 | i | i | u | 2% | 8% | -6%
COc1cccc(CNC(=O)CN2N=C(c3ccc(C)cc3)CCC2=O)c1 | x | x | x | -1% | x | x
Cc1ccc2c(CC(=O)Nc3c(C(=O)Nc4cccc(Cl)c4)oc4ccccc34)coc2c1C | i | i | x | 2% | x | x
CC(=O)Oc1ccc2ccccc2c1C(NC(=O)Cc1ccccc1)c1ccc(Cl)cc1 (stereo not drawn) | u | u | 9% | 14µM* | u | -3%
COc1ccccc1NC(=O)c1sc2cccc(Cl)c2c1Cl | x | x | x | 2% | x | x
CCc1ccc(-c2cc(C)no2)cc1S(=O)(=O)NCc1ccccc1OC | i | i | 2% | 0% | -16% | 1%
Cc1ccc(Cc2nc3ccccc3nc2SCC(=O)N2CCCCC2C)cc1 (stereo not drawn) | u | i | x | u | x | x
CN(C)C(=O)COC(=O)c1cccnc1Nc1ccccc1F | i | 16µM* | -3% | -1% | 15% | 2%
CC1=C(c2ccc(C)cc2)S(=O)(=O)N(Cc2ccc(C(=O)Nc3ccc(C)c(F)c3)cc2)C1=O | i | i | x | 4% | x | x
COc1ccc(C(=O)NCc2ccc3c(c2)OCO3)cc1S(=O)(=O)N(C)Cc1ccccc1 | i | 9.2µM* | -2% | 0% | 1% | 0%
Cc1ccc(C2NC(=O)NC3=C2CCc2ccccc23)cc1 (stereo not drawn) | i | u | -5% | 3%[38.3 µM] | -3% | -8%
O=C(O)C1CCN(c2ncc(-c3ccc4c(c3)OCCCO4)s2)CC1 | i | i | x | x | x | x
Cc1ccc(Cn2c(=O)n(Cc3ccco3)c(=O)c3sc4ccccc4c32)cc1 | i | i | x | 1% | x | x
